Activity calls are given as the source filed them.
System: Wnt5a (protein binding on small-molecule microarray)
Assay: Wnt5a binders on small-molecule microarray, primary screen, biophysical, 635/667 nm fluorescence (AID 1142);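 also: fluorescence read at 667 nm with signal to noise per printed feature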
Settings: 635 nm fluorescence, higher = more signal

Row | Compound | composite z-score
1 | C=CCC(OC(C)=O)[C@@H]1[C@@H](N(Cc2ccc(-c3cccc(C(F)(F)F)c3)o2)C(=O)Cc2ccc(OC)cc2)c2cc(OCCCO)ccc2N1C(=O)Cc1ccc2ccccc2c1 (some centres undefined) | -0.19
2 | CO[C@H]1O[C@H](CO)[C@@H](OC(=O)c2ccc(Br)cc2)[C@@H]2OC(=O)[C@H](Cc3ccccc3)C/C=C/C[C@@H](Cc3ccccc3)C(=O)O[C@@H]12 | 0.293
3 | O=C(CS)NCCCCCCNC(=O)[C@@H]1C[C@@H]2C(=O)NCC(=O)N2[C@@H]1c1ccc(O)cc1 | -0.101
4 | COCCOC(=O)N1C(=O)[C@@]2(c3cc(C#CCNC(N)=O)ccc31)[C@H](c1ccc(OCCO)cc1)N1[C@H](c3ccccc3)[C@H](c3ccccc3)OC(=O)[C@H]1[C@@H]2C(=O)NC[C@H](O)c1ccccc1 | 0.423
5 | CC(C)C[C@@H]1NC(=O)CNC(=O)[C@@]23C(=O)N[C@@H](Cc4ccccc4)C2[C@H](C)[C@@]2(C)O[C@H]2C3/C=C/C/C=C\CNC1=O (some centres undefined) | 0.184
6 | COCCOC(=O)N1C(=O)[C@@]2(c3cc(C#CC4(O)CCCCCC4)ccc31)[C@H](c1ccc(OCCO)cc1)N1[C@H](c3ccccc3)[C@H](c3ccccc3)OC(=O)[C@H]1[C@@H]2C(=O)Nc1nc2ccccc2s1 | 0.544
7 | COCCOC(=O)N1C(=O)[C@@]2(c3cc(C#CCC(C(=O)OC)C(=O)OC)ccc31)[C@H](C(=O)NC[C@H](O)c1ccccc1)[C@H]1C(=O)O[C@H](c3ccccc3)[C@H](c3ccccc3)N1[C@@H]2c1ccc(O)cc1 | 0.247
8 | C=C(C(=O)CC[C@H](OC(=O)c1ccccc1-c1ccccc1C(=O)O)c1ccccc1OCCO)C(C)C | 0.121
9 | C=C(C)[C@@H]1CC=C(C(O)C2C=CC3C(=O)N(c4ccccc4)C(=O)C3N2Nc2ccc(C#N)cc2)CC1 (some centres undefined) | 0.335

System: not listed separately
Assay: cell viability in Huh7 cells, primary screen, cytotoxicity control for HCV replication inhibitor project, CellTiter-Glo luminescence, basal, 48 h (AID 1143);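 also: Huh7 hepatoma cells carrying a hepatitis C replication reporter with no stimulus; test concentration not given here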
Settings: Huh7 HCV replicon, higher = more signal, called active from +8 up or from −8 down

Row | Compound | z-score
10 | COC(=O)C(CC#Cc1ccc2c(c1)[C@]1(C(=O)N2)[C@H](c2ccc(O)cc2)N2[C@H](c3ccccc3)[C@H](c3ccccc3)OC(=O)[C@H]2[C@@H]1C(=O)N1CCCCCCC1)C(=O)OC | -3.72 (inactive)
11 | CC(C)=CCCC(C)=CC(O)C1C=CC2C(=O)N(c3ccccc3)C(=O)C2N1Nc1ccccc1F (centres undefined) | -2.83 (inactive)
12 | CN(C)CCCCNC(=O)[C@H]1C[C@H]2C(=O)N[C@@H](CCCC[N+](C)(C)C)C(=O)N2[C@H]1c1ccc(O)cc1 | -0.482 (inactive)
13 | CN(C)CCCNC(=O)[C@@H]1c2ccccc2C(=O)N(C2CCCCC2)[C@H]1c1ccc(CO)cc1 | -0.395 (inactive)
14 | CC(C)CNC(=O)[C@@H]1c2ccccc2C(=O)N(C2CCCCC2)[C@H]1c1ccc(CO)cc1 | -2.94 (inactive)
15 | O=C1C2C=CC(C(O)c3ccco3)N(Nc3ccccc3)C2C(=O)N1c1ccccc1 (centres undefined) | 0.876 (inactive)
16 | COc1ccc([Si](C)(C)[C@@H]2[C@@H](CCn3cc([C@H](O)c4ccccc4)nn3)O[C@]3(C(=O)N(c4ccccc4)c4ccccc43)[C@H]2C)cc1 | -6.24 (inactive)
17 | CCCNC(=O)[C@@]1(Sc2ccc(C)cc2)CC(=O)N(C2CCCCC2)[C@@H]1c1ccc(CO)cc1I | -2.76 (inactive)
18 | COC(=O)C(CC#Cc1ccc2c(c1)[C@]1(C(=O)N2)[C@H](C(=O)Nc2nc3ccccc3s2)[C@H]2C(=O)O[C@H](c3ccccc3)[C@H](c3ccccc3)N2[C@@H]1c1ccc(OCCO)cc1)C(=O)OC | -2.48 (inactive)
19 | CC(=O)NCCCC[C@@H]1NC(=O)[C@@H]2C[C@H](C(=O)NCCCCCCN)[C@H](c3cccc(OCCO)c3)N2C1=O | -0.0107 (inactive)
20 | COc1ccc([Si](C)(C)[C@H]2[C@H](CCO)O[C@@]3(C(=O)N(Cc4ccc(N5C(=O)c6ccccc6Oc6ccccc65)cc4)c4ccccc43)[C@@H]2C)cc1 | -5.43 (inactive)
21 | CCCCC=C[C@@H](NC(=O)c1ccccc1)c1ccccc1 | -0.598 (inactive)
22 | COCCOC(=O)N1C(=O)[C@@]2(c3cc(C#CC4=CCCCC4)ccc31)[C@H](C(=O)N1CCCCCCC1)[C@H]1C(=O)O[C@H](c3ccccc3)[C@H](c3ccccc3)N1[C@@H]2c1ccc(OCCO)cc1 | -3.96 (inactive)
23 | COCCOC(=O)N1C(=O)[C@@]2(c3cc(C#CCNC(N)=O)ccc31)[C@H](c1ccc(O)cc1)N1[C@H](c3ccccc3)[C@H](c3ccccc3)OC(=O)[C@H]1[C@@H]2C(=O)N1CCN(c2ncccn2)CC1 | 0.259 (inactive)
24 | COCCOC(=O)N1C(=O)[C@@]2(c3cc(C#CCCO)ccc31)[C@H](c1ccccc1OCCO)N1[C@H](c3ccccc3)[C@H](c3ccccc3)OC(=O)[C@H]1[C@@H]2C(=O)N1CCCCCCC1 | -3.64 (inactive)
25 | CC(=O)N1CC(C(O)C2C=CC3C(=O)NC(=O)C3N2Nc2ccc(Cl)cc2Cl)c2ccccc21 (centres undefined) | -0.0847 (inactive)
26 | COc1cc2c(cc1OC)CN(C(=O)[C@@H]1[C@H]3C(=O)O[C@H](c4ccccc4)[C@H](c4ccccc4)N3[C@H](c3ccc(O)cc3)[C@@]13C(=O)Nc1ccc(C#CCCO)cc13)CC2 | 0.082 (inactive)
27 | NCCCCCNC(=O)[C@H]1C[C@H]2C(=O)N[C@@H](Cc3ccccc3)C(=O)N2[C@H]1c1ccc(O)cc1 | 0.169 (inactive)

Row | Compound | z-score
28 | CC(C)OC(=O)CC(=O)CC(O)c1ccc([N+](=O)[O-])cc1 (centres undefined) | -0.824 (inactive)
29 | CCCNC(=O)[C@@]1(C)c2ccccc2C(=O)N(Cc2ccccc2)[C@H]1c1ccc(CO)cc1 | -0.535 (inactive)
30 | COC(=O)[C@@]1(Cc2ccc(OC)cc2)[C@H]2c3cc(C(=O)N4CCCC4)n(Cc4cc(C)n(C)n4)c3C[C@H]2CN1C(=O)c1ccccc1 | -0.434 (inactive)
31 | C=CCC(OC(C)=O)[C@@H]1[C@@H](N(Cc2ccc(-c3cccc(C(F)(F)F)c3)o2)C(=O)c2ccc(C)cc2)c2cc(OCCCO)ccc2N1C(=O)Cc1ccc(OC)cc1 (some centres undefined) | -0.159 (inactive)
32 | CC(=O)n1cc(C(O)C2C=CC3C(=O)N(c4ccccc4)C(=O)C3N2Nc2ccc(C(C)C)cc2)c2ccccc21 (centres undefined) | -0.609 (inactive)
33 | C=CCC(OC(C)=O)[C@@H]1[C@@H](N(Cc2ccc(-c3ccccc3)cc2)C(=O)c2ccc(C)cc2)c2cc(OCCCO)ccc2N1C(=O)Cc1ccc2ccccc2c1 (some centres undefined) | -0.889 (inactive)
34 | COc1cc(C(O)C2C=CC3C(=O)N(Cc4ccccc4)C(=O)C3N2n2cnnc2)cc(OC)c1OC (centres undefined) | -0.429 (inactive)
35 | COc1ccc(C(=O)Nc2cccc(CN3C(=O)[C@@]4(O[C@@H](CC(=O)N(CCO)Cc5ccccc5)[C@H]([Si](C)(C)c5ccc(OC)cc5)[C@H]4C)c4ccccc43)c2)cc1 | -4.44 (inactive)
36 | C=CCC(OC(C)=O)[C@@H]1[C@@H](N(Cc2ccc(-c3cccc(C(F)(F)F)c3)o2)C(=O)Cc2ccc(OC)cc2)c2cc(OCCCO)ccc2N1C(=O)Cc1ccc2ccccc2c1 (some centres undefined) | -1.58 (inactive)
37 | CO[C@H]1O[C@H](CO)[C@@H](OC(=O)c2ccc(Br)cc2)[C@@H]2OC(=O)[C@H](Cc3ccccc3)C/C=C/C[C@@H](Cc3ccccc3)C(=O)O[C@@H]12 | -3.95 (inactive)
38 | O=C(CS)NCCCCCCNC(=O)[C@@H]1C[C@@H]2C(=O)NCC(=O)N2[C@@H]1c1ccc(O)cc1 | -0.534 (inactive)
39 | COCCOC(=O)N1C(=O)[C@@]2(c3cc(C#CCNC(N)=O)ccc31)[C@H](c1ccc(OCCO)cc1)N1[C@H](c3ccccc3)[C@H](c3ccccc3)OC(=O)[C@H]1[C@@H]2C(=O)NC[C@H](O)c1ccccc1 | -0.441 (inactive)
40 | CC(C)C[C@@H]1NC(=O)CNC(=O)[C@@]23C(=O)N[C@@H](Cc4ccccc4)C2[C@H](C)[C@@]2(C)O[C@H]2C3/C=C/C/C=C\CNC1=O (some centres undefined) | 0.0431 (inactive)
41 | COCCOC(=O)N1C(=O)[C@@]2(c3cc(C#CC4(O)CCCCCC4)ccc31)[C@H](c1ccc(OCCO)cc1)N1[C@H](c3ccccc3)[C@H](c3ccccc3)OC(=O)[C@H]1[C@@H]2C(=O)Nc1nc2ccccc2s1 | -1.39 (inactive)
42 | COCCOC(=O)N1C(=O)[C@@]2(c3cc(C#CCC(C(=O)OC)C(=O)OC)ccc31)[C@H](C(=O)NC[C@H](O)c1ccccc1)[C@H]1C(=O)O[C@H](c3ccccc3)[C@H](c3ccccc3)N1[C@@H]2c1ccc(O)cc1 | -1.1 (inactive)
43 | C=C(C(=O)CC[C@H](OC(=O)c1ccccc1-c1ccccc1C(=O)O)c1ccccc1OCCO)C(C)C | -0.594 (inactive)
44 | C=C(C)[C@@H]1CC=C(C(O)C2C=CC3C(=O)N(c4ccccc4)C(=O)C3N2Nc2ccc(C#N)cc2)CC1 (some centres undefined) | -0.133 (inactive)

Reference: PubChem BioAssay
